# “And” between values parts separate entries of the source, which are not always exact repeats. Equal entries are not always repeated. Inconclusive results are not listed. A structure can be active in one record and inactive in another. The source made the active and inactive calls. The calls were made as follows: active = hit-call score of the fitted dose curve at least 0.9, where 1 is the maximum; inconclusive = response in the unintended direction; inactive = score below 0.9.
# Target: human Peroxisome Proliferator-activated Receptor alpha (PPARa), PPARA (gene 5465) (UniProt Q07869)
# Sequence (Q07869 whole entry, looked up): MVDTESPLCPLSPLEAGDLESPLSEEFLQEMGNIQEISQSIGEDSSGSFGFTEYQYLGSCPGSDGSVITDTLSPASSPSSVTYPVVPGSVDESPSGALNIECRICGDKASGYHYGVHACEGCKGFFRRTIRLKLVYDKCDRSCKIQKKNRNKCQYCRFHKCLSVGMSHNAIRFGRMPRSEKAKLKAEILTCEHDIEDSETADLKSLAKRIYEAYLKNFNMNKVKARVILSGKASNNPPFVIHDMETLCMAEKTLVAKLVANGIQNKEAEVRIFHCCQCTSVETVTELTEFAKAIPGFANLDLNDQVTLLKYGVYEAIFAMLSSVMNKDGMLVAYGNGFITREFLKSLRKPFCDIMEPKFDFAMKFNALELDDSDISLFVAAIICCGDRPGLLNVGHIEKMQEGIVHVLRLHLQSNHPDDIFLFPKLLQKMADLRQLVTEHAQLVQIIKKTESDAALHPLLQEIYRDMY
# Assay: ATG_PPARa_TRANS: Attagene TRANS-FACTORIAL HepG2 Assay for human Peroxisome Proliferator-activated Receptor alpha (PPARa) (AID 2283001);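 as to AC50: potency for gain of reporter signal over DMSO so agonist or activator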
# Procedure: ATG_TRANS is a cell-based, multiplexed-readout assay that uses HepG2, a human liver cell line, with measurements taken at 24 hours after chemical dosing in a 24-well plate.ATG_PPARa_TRANS is one of 30 assay component(s) measured or calculated from the ATG_TRANS assay. It is designed to make measurements of mRNA induction, a form of inducible reporter, as detected with fluorescence intensity signals by Reverse transcription polymerase chain reaction (RT-PCR) and Capillary electrophoresis technology.Data from the assay component ATG_PPARa_TRANS was analyzed into 1 assay endpoint. This assay endpoint, ATG_PPARa_TRANS, was analyzed in the positive analysis fitting direction relative to DMSO as the negative control and baseline of activity. Using a type of inducible reporter, measures of mRNA for gain-of-signal activity can be used to understand the reporter gene at the transcription factor-level as they relate to the gene PPARA. Furthermore, this assay endpoint can be referred to as a primary readout, because this assay has produced multiple assay endpoints where this one serves a reporter gene function. To generalize the intended target to other relatable targets, this assay endpoint is annotated to the nuclear receptor intended target family, where the subfamily is non-steroidal.
# Human liver HepG2 cells are transiently transfected with multiple reporter transcription units (MRTUs) in 6-well plates using FuGene 6 reagent (Roche; 3 ml FuGene/1 mg DNA). The MRTU constructs are regulated by a cis-regulating element (promoter). […] A major difference between the CIS and TRANS system is that in CIS activities of endogenous TFs are measured, whereas the TRANS assay evaluates changes in activities of exogenous, chimeric NR-Gal4 proteins. […] At the end of 24 hour incubation, total RNA was isolated using TriZol reagent (Invitrogen). The isolated RNA is then reverse-transcribed using oligo(dT) primer and Mo-MLV reverse transcriptase (Invitrogen) with DNAse I (Ambion) treatment for 30 min. The one-tenth of the produced cDNA was amplified by PCR using Taq DNA polymerase (Invitrogen) and two reporter sequence-specific primers. The PCR products were fluorescently labeled by primer extension with 6-arboxyfluorescein (6-FAM) 5'-labeled reporter sequence-specific primer (2 min at 95 C, 20 s at 68 C and 10 min at 72 C) and these products were digested with 5U of HpaI (New England Biolabs) for 2h at 37 C. The fragments were purified using Qiaquick PCR columns (Qiagen), analyzed on an ABI 3130xL genetic analyzer (Applied Biosystems) with peak positions identified by using a set of X-rhodamine (ROX)-labeled MapMarker1000 molecular weight standards (BioVentures). The raw capillary electrophoresis data was processed using Attagraph software (Attagene).
Compound,outcome,AC50
OCCOc1ccccc1,inactive,–
COc1cc(OC)nc(NC(=O)NS(=O)(=O)c2cc(NC=O)ccc2C(=O)N(C)C)n1,inactive,–
CCC(C)(C)C(=O)OC1=C(c2ccc(Cl)cc2Cl)C(=O)OC12CCCCC2,inactive,–
CCOCN(C(=O)CCl)c1c(C)cccc1CC,inactive,–
COC(=O)c1ccccc1S(=O)(=O)NC(=O)Nc1nc(C)nc(OC)n1,inactive,–
Oc1cc(Cl)ccc1Oc1ccc(Cl)cc1Cl,inactive,17.5 µM (active) and 17.4 µM (active)
COC(=O)c1ccccc1CS(=O)(=O)NC(=O)Nc1nc(OC)cc(OC)n1,inactive,–
O=C(O)COc1ccc(Cl)cc1Cl,inactive,–
COP(=S)(OC)Oc1ccc(SC)c(C)c1,inactive,–
CNC(=O)Oc1cccc(N=CN(C)C)c1,inactive,–
ClC1C(Cl)C(Cl)C(Cl)C(Cl)C1Cl (stereo not given),inactive,–
COP(=S)(OC)Oc1ccc([N+](=O)[O-])cc1,inactive,–
CN1CSC(=S)N(C)C1,inactive,–
N#Cc1c(Cl)c(Cl)c(Cl)c(C#N)c1Cl,inactive,–
O=S(=O)(O)C(F)(F)C(F)(F)C(F)(F)C(F)(F)C(F)(F)C(F)(F)C(F)(F)C(F)(F)F,inactive,–
CCOc1nc(NC)nc(NC(=O)NS(=O)(=O)c2ccccc2C(=O)OC)n1,inactive,–
CNC(=O)/C=C(\C)OP(=O)(OC)OC,inactive,–

Compound,outcome,AC50
CCCN(CCOc1c(Cl)cc(Cl)cc1Cl)C(=O)n1ccnc1,inactive,–
CC1(c2ccc(Oc3ccccc3)cc2)OC(=O)N(Nc2ccccc2)C1=O (stereo not given),inactive,–
CCS(=O)(=O)c1cccnc1S(=O)(=O)NC(=O)Nc1nc(OC)cc(OC)n1,inactive,–
CNC(=O)CSP(=S)(OC)OC,inactive,–
N#CN,inactive,–
COc1nn(CSP(=S)(OC)OC)c(=O)s1,inactive,–
C#CCN1C(=O)COc2cc(F)c(N3C(=O)C4=C(CCCC4)C3=O)cc21,inactive,–
CC(C)(C)C(O)C(Oc1ccc(Cl)cc1)n1cncn1 (stereo not given),inactive,–
Oc1ccc(Cl)cc1Cc1ccccc1,inactive,53.5 µM (active)
O=S1OCC2C(CO1)C1(Cl)C(Cl)=C(Cl)C2(Cl)C1(Cl)Cl (stereo not given),inactive,–
O=C(O)C(F)(F)C(F)(F)C(F)(F)C(F)(F)C(F)(F)C(F)(F)C(F)(F)F,–,22.8 µM (active) [middle of 4 runs]
CC(C)OC(=O)Nc1cccc(Cl)c1,inactive,–
CCC(C)Nc1c([N+](=O)[O-])cc(C(C)(C)C)cc1[N+](=O)[O-] (stereo not given),inactive,–
CCN(CC)C(=O)SCc1ccc(Cl)cc1,inactive,–
CNC(=O)Oc1ccccc1OC(C)C,inactive,–
O=C(O)CCCOc1ccc(Cl)cc1Cl,inactive,–
